Screening results: PubChem BioAssay, National Center for Advancing Translational Sciences (NCATS)
Compounds with a hit are over-represented: about 2.7% of the library has one in this group of screens.
BRCA1 expr act = activators of BRCA1 expression | MCF7-BRCA1-FFLuc reporter, luminescence, 48 h; response scale: scaled: vehicle 0%, 10 µM genistein 100% | Potency, µM (highest dose often 46.1 µM), most hits filed as activators | actives 1.1% (n = 380,000) | AID 624202; further: nearly all actives have a fitted effect of over 80% in size
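Cells: MCF7-BRCA1-FFLuc, 2000/well. Exposure: 48 h, 37 °C, 5% CO2. Read: luminescence, 15 min post-substrate. Controls: genistein 10 microM (maximal activation), DMSO (neutral).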
HEK293 tox = cytotoxicity in counter-screen for GLP-1R inverse agonists; actives 0.13% (n = 410,000); Potency, µM (series often up to 38.3 µM), most hits filed as inhibitors; HEK293 cAMP-luciferase reporter cells, luminescence, 24 h; AID 624418;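 further: loss of luciferase light is scored as toxicity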
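To flag toxic compounds, the library was rerun on cells for 24 hr at 37 deg C and 5% CO2. Viability-linked luminescence was captured 12 min after adding luciferase detection reagent.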
GLP1R inv ag = GLP-1 receptor (human) inverse agonism; P43220; HEK293 GLP-1R CRE-luciferase, luminescence, 24 h; GLP-1R form is constitutively active; Potency, µM (highest dose often 38.3 µM), hits mostly inhibitors; actives 1.6% (n = 410,000); AID 624417; further: nearly all actives have a fitted effect of over 55% in size
Target sequence (P43220 whole entry, looked up): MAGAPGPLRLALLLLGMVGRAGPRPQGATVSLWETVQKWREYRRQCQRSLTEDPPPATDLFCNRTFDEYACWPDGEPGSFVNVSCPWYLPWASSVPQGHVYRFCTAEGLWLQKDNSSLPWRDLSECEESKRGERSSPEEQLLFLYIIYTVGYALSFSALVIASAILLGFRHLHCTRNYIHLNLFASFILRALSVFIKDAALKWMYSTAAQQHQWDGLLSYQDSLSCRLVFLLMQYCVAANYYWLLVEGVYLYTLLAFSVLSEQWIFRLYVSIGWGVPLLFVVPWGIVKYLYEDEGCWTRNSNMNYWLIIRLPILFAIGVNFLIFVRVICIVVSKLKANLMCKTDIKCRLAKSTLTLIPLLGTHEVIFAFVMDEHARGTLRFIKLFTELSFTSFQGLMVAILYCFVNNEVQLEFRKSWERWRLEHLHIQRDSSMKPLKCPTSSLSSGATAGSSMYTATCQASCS
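Cells are plated, allowed 12 hours at 37 deg C, then treated with compounds for 24 hr before luciferase detection reagent is added and luminescence is read after 12 min at room temperature. The HEK293 line carries constitutively active GLP-1R with a cAMP-responsive reporter.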
GLP1R ag = agonists of human GLP-1 receptor. P43220. HEK293 GLP-1R CRE-luciferase, luminescence, 4-6 h; cells express a hypersensitive GLP-1R form. Potency, µM (highest dose often 45.6 µM), usual class: activators. actives 0.007% (n = 380,000)
a7 integrin act = activators of alpha7 integrin expression for muscular dystrophy. Potency, µM (doses to about 38.3 µM), hits mostly activators. AID 624291. alpha7betagal myoblasts, beta-gal FDG fluorescence, 48 h. actives 0.064% (n = 350,000); further: nearly all actives have a fitted effect of over 60% in size
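alpha7betagal+/- myoblasts (passage 13, 250/well) treated 48 h at 37C with compounds at 1:260 dilution of DMSO stock. Lysed, then beta-galactosidase activity read as FDG fluorescence (ex 480/em 540) after 30 min, with pre-read for autofluorescence.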
Hits are given with their value; 0 = inactive; ? = inconclusive; - = not tested or not shown; [ ] = another dose, or the depositor's remark. The call rests on the fitted dose curve; in most records, active means well fitted curve in the direction sought with a large enough effect; inconclusive means small, poorly fitted or top-dose-only effect, or another doubt; inactive means no such curve, though single readings can be large; an effect the other way counts as inactive or inconclusive.

SMILES	BRCA1 expr act	HEK293 tox	GLP1R inv ag	GLP1R ag	a7 integrin act
O=c1[nH]cnc2[nH]cc(CN3CCCCC3)c12	-	-	-	0	-
CN(C(=O)Oc1ccc(Cl)c2cccnc12)c1ccccc1	0	0	0	0	0
CN(C(=O)CSc1nc2ccc(NC(=O)COc3ccc(Cl)cc3)cc2s1)c1ccccc1	0	0	5.62µM	-	-
c1ccc(Nc2c3c(nc4ccccc24)CCC3)cc1	0	?	11.2µM	0	0
CCCOc1ccc(C(=O)C(CN2CCOCC2)c2ccccc2)cc1 (centres undefined)	0	?	7.08µM	0	0
Cc1cc(C)nc(-n2nc(C)c(Sc3ccc(F)cc3)c2N)n1	7.08µM	?	?	0	0
COc1ccc(CN2CCC(n3nccc3NC(=O)CCOc3ccccc3)CC2)cc1C	0	?	?	0	0
CC(=O)N1CCN(CC(=O)Nc2ccc(C#N)c(Cl)c2)CC1	0	0	0	0	0
CCC(C)NCCOc1ccc(C(C)(C)c2ccccc2)cc1 (centres undefined)	0	?	5.01µM	0	0
[2H]c1c([2H])c([2H])c(-c2nc(N3CCCCCC3)sc2C(=O)c2ccccc2)c([2H])c1[2H]	0	0	2µM	0	0
COC(=O)C1=C(C)N(Cc2ccccc2)C(=NCc2cccc(C(F)(F)F)c2)N[C@H]1c1cccc(F)c1	0	22.4µM	?	0	0
CCCCC(=O)Nc1c(C(=O)N2CCN(c3ccccc3F)CC2)oc2ccccc12	-	0	?	-	-
COc1cc(CC(C)N)c(OC)cc1Br (centres undefined)	-	-	-	0	-
CN[C@H]1C[C@@H](N)[C@H](O)[C@@H](O[C@@H]2O[C@H](CO)[C@H](O)[C@@H]3O[C@]4(O[C@@H]23)O[C@H]([C@@H](N)CO)[C@H](O)[C@@H](O)[C@H]4O)[C@@H]1O	-	-	-	0	-
C[C@@H]1CN([C@H](C)CO)C(=O)c2cc(NC(=O)Nc3ccc(C(F)(F)F)cc3)ccc2O[C@H]1CN(C)S(=O)(=O)c1cccs1	0	?	?	0	0
Cc1ccc(N2Cc3ccccc3C2=N)cc1[N+](=O)[O-]	0	0	0	0	0
O=C(c1cc(-c2ccc(Cl)cc2)n(-c2ccc(Cl)cc2Cl)n1)N1CCOCC1	0	0	0	0	0
O=C1NC(=O)C(=Cc2cccc(OCCOc3ccccc3)c2)C(=O)N1	0	0	?	0	0
CC(=O)c1ccccc1OCC(O)CN1CCN(CCN2C(=O)c3cccc4cccc(c34)C2=O)CC1 (centres undefined)	0	11.2µM	?	0	0
COc1cc(C(C)=O)ccc1OCc1cc(C(=O)N(C)CCC2CCCCO2)no1 (centres undefined)	3.55µM	0	0	0	0
CN1CCN(c2ccc(Nc3ccnc4cc(Cl)ccc34)cc2)CC1	0	3.55µM	2µM	0	0
CCOC(=O)c1cc(-c2ccccc2)n(CCCC(=O)Nc2ccc(C)c(C)c2)c1C	-	0	?	-	-
O=C1C=CC2C3C(=O)N(c4ccccc4)C(=O)C3C1N2Cc1ccccc1 (centres undefined)	0	10µM	?	0	0
COc1ccc(OC)c2sc(N(CCCN(C)C)C(=O)CCS(=O)(=O)c3ccccc3)nc12	0	10µM	?	0	0
C=CCC1(C(C)CCC)C(=O)NC(=O)NC1=O (centres undefined)	-	-	-	0	-
SMILES	BRCA1 expr act	HEK293 tox	GLP1R inv ag	GLP1R ag	a7 integrin act
CC1CCC(C(C)C)C(OC(=O)Cn2c(COc3ccccc3)[n+](C)c3ccccc32)C1 (centres undefined)	0	?	?	0	0
CCN(CCCl)c1cc(CN(C)C)cc(NC(=O)c2ccc(C(=O)Nc3cc(CN(C)C)cc(N(CC)CCCl)c3)cc2)c1	0	2.82µM	?	0	0
Cc1cc(=O)oc2c(C)c(OC3CCCCC3=O)ccc12 (centres undefined)	0	0	0	0	0
C[C@@H]1CN([C@@H](C)CO)S(=O)(=O)c2ccc(Br)cc2O[C@H]1CN(C)C(=O)Nc1ccc(C(F)(F)F)cc1	0	0	7.94µM	0	0
O=C(C1CC(c2ccc(Cl)c(Cl)c2)=NO1)N1CCC2(CC1)OCCO2 (centres undefined)	8.91µM	?	0	0	0
COc1ccc2[nH]c(C)c(CCNCc3cn(C)c4ccccc34)c2c1	0	?	2.82µM	0	0
Cc1ccc(OCCOc2cccc(C=C3C(=O)NC(=O)NC3=O)c2)c(C)c1	?	0	6.31µM	0	0
Cc1cccc(OP(N)(=O)Oc2cccc(C)c2C)c1C	0	0	11.2µM	0	0
c1cc2n(c1)-c1c(ccc3c1OCO3)CNC2c1ccc2c(c1)OCO2 (centres undefined)	0	0	8.91µM	0	0
Cc1ccc(-c2nnc(N3CCN(c4ccccn4)CC3)c3ccccc23)cc1	0	11.2µM	8.91µM	0	0
CS(=O)(=O)c1ccc(C(=O)C2C(=O)CCCC2=O)c([N+](=O)[O-])c1	-	-	-	0	-
O=C(Cn1c(=O)oc2cc(S(=O)(=O)N3CCCCCC3)ccc21)NCc1ccccc1Cl	-	0	?	-	-
CC(Oc1ccc(F)cc1)C(=O)N(CCC1=CCCCC1)c1c(N)n(Cc2ccccc2)c(=O)[nH]c1=O (centres undefined)	0	?	11.2µM	0	0
NC(Cc1ccc(C(F)(F)F)cc1)c1csc(Nc2nncc3ccccc23)n1 (centres undefined)	0	?	?	0	-
Nc1cccc2c1C(=O)N(C(=O)/C=C/c1ccc(F)cc1)C2=O	0	0	?	0	0
CC(C)C[C@H]1CN=C(Nc2ccccc2)N1CC1CCC(C(C)(C)C)CC1 (some centres undefined)	0	?	?	0	0
c1ccc(CNc2c3c(nc4ccccc24)CCC3)cc1	0	?	?	0	0
Cc1nn(C(C)(C)C)c(C)c1/C=N/OC(=O)Nc1ccc(Cl)c(Cl)c1	0	0	?	0	2.82µM
COc1c(C)cc(C(=O)C2CCCN(Cc3ccccn3)C2)cc1C (centres undefined)	0	?	2.82µM	0	0
Cc1ccc(C2(c3ccc(C)cc3)CC2C(=O)Nc2ccc([N+](=O)[O-])cc2O)cc1 (centres undefined)	0	?	3.98µM	0	0
Oc1ccc(Cl)cc1Sc1cc(Cl)ccc1O	0	0	10µM	0	0
O=C(Nc1cccc(C(F)(F)F)c1)OC1CN2CCC1CC2 (centres undefined)	0	0	?	0	0
CCc1c(C2(O)CCCCC2)[nH]c2ccc(C(F)(F)F)cc12	0	?	2.24µM	0	0
CNc1cccc(-c2ccc(N3CCN(C)CC3)nc2)n1	?	0	0	0	-
CCCCOc1ccc(CN2CCN(CCO)CC2)cc1	0	0	0	0	0
